Data reported in paper PMC7862700, “An all-to-all approach to the identification of sequence-specific readers for epigenetic DNA modifications on cytosine”.

Columns and labels:
Test in all cases: DAPPL (digital affinity profiling via proximity ligation, sequencing); 10 mM Tris-HCl pH 7.5, 50 mM NaCl, 1 mM DTT, 4% glycerol, room temperature, 30 min; GST-TFs on glutathione beads, 16-mer random dsDNA library, 0.1% formaldehyde crosslink after washing; high values mean tight binding
Conditions in all cases: protein: recombinant; tags: N-terminal GST; dsDNA, one strand shown
FLI1 = molecular target: T1, FLI1 (Homo sapiens, UniProt Q01543 1-452)
T1 sequence: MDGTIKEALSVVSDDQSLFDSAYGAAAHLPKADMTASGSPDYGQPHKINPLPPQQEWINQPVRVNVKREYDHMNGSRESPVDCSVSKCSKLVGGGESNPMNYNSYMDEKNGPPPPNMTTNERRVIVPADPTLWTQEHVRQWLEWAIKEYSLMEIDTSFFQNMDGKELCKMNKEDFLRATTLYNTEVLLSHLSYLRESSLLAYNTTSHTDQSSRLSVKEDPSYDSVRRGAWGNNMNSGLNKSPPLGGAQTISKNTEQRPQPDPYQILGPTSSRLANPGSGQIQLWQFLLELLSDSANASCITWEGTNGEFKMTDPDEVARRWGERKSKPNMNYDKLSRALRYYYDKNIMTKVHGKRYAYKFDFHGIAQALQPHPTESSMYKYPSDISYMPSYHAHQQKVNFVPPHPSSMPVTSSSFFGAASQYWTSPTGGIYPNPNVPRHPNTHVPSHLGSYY
Method in brief: (§1)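 Human transcription factors were made in yeast as GST fusions, captured on glutathione beads and barcoded with DNA. With a tag-only sample included, the pool was incubated with 200 nmole of a random double-stranded 16-mer DNA library in Tris/NaCl/DTT/glycerol buffer at room temperature for 30 min, then crosslinked with 0.1% formaldehyde after washing, ligated by proximity, amplified and sequenced. For binding signal, each hexamer's read frequency for a factor is divided by its frequency for the tag-only sample.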

ELK1 = molecular target: T2, ELK1 (Homo sapiens, UniProt P19419 1-428)
T2 sequence: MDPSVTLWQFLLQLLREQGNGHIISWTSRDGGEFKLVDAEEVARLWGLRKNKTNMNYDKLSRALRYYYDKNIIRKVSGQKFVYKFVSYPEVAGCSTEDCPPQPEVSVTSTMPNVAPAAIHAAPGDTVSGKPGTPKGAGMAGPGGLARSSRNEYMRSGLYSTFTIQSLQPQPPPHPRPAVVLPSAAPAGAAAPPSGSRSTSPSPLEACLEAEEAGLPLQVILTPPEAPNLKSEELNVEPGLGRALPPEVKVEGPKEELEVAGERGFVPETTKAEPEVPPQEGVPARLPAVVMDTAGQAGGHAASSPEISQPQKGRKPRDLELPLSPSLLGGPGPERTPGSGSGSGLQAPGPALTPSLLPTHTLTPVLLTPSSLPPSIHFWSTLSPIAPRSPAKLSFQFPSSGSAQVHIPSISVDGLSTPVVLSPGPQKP
Method in brief: as §1

GABPA = molecular target: T3, GABPA (Homo sapiens, UniProt Q06546 1-454)
T3 sequence: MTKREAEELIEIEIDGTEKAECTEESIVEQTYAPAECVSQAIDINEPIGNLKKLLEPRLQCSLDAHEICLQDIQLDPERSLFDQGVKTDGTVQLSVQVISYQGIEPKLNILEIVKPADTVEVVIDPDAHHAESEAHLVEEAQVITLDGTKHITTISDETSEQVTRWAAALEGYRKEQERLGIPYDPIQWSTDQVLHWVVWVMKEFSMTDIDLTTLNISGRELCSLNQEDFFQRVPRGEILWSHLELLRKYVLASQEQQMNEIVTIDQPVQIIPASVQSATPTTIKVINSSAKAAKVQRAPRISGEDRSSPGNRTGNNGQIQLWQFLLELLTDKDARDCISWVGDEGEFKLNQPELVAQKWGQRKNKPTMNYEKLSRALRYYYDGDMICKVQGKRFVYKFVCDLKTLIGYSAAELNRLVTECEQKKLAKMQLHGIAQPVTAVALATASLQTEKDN
Method in brief: as §1

ERG = molecular target: T4, ERG (Homo sapiens, UniProt P11308 1-479)
T4 sequence: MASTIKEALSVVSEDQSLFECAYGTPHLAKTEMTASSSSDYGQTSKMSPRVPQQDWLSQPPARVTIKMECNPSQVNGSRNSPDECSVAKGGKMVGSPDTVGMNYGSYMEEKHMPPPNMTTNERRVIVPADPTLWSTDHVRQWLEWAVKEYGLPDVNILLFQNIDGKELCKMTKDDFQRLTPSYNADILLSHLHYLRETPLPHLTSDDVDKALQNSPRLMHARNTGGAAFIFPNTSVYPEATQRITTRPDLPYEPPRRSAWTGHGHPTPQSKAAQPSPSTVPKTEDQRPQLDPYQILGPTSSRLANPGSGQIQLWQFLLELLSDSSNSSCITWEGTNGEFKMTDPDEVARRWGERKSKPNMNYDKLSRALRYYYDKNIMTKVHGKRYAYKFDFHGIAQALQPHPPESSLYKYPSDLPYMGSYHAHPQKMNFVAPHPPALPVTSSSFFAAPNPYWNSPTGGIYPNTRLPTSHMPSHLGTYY
Method in brief: as §1

ELF1 = ELF1 (Homo sapiens, UniProt P32519 1-619)
Method in brief: as §1

EHF = molecular target: T5, EHF (Homo sapiens, UniProt Q9NZC4 1-300)
T5 sequence: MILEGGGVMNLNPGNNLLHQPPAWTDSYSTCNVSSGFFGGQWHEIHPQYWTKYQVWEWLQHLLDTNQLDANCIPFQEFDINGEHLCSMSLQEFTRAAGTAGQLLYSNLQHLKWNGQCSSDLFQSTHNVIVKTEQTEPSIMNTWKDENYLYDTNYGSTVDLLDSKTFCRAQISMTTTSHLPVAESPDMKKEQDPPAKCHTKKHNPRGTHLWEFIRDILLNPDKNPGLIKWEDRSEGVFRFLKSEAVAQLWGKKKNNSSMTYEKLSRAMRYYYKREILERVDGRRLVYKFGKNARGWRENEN
Method in brief: as §1

SPI1 = SPI1 (Homo sapiens, UniProt P17947 1-270)
Method in brief: as §1

SPIB = SPIB (Homo sapiens, UniProt Q01892 1-262)
Method in brief: as §1

ELK3 = molecular target: T6, ELK3 (Homo sapiens, UniProt P41970 1-407)
T6 sequence: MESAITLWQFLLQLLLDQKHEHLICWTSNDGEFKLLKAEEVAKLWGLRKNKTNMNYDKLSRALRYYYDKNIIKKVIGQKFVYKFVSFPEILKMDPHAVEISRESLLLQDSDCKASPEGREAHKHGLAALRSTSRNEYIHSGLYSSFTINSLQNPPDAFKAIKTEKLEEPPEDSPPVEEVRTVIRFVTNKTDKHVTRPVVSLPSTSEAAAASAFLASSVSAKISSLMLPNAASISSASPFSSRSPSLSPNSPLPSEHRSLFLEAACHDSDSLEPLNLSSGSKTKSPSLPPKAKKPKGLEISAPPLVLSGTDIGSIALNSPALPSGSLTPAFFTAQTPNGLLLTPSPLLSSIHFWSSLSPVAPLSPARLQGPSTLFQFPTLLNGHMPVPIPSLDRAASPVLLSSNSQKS
Method in brief: as §1

FEV = molecular target: T7, FEV (Homo sapiens, UniProt Q99581 1-238)
T7 sequence: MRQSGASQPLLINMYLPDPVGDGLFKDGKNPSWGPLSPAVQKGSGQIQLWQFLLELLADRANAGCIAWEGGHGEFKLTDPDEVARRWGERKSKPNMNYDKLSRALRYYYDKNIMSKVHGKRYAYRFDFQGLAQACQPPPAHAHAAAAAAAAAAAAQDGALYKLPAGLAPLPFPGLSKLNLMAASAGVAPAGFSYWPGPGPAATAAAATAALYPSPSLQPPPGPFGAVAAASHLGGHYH
Method in brief: as §1

ETV5 = ETV5 (Homo sapiens, UniProt P41161 1-510)
Method in brief: as §1

SPIC = molecular target: T8, SPIC (Homo sapiens, UniProt Q8N5J4 1-248)
T8 sequence: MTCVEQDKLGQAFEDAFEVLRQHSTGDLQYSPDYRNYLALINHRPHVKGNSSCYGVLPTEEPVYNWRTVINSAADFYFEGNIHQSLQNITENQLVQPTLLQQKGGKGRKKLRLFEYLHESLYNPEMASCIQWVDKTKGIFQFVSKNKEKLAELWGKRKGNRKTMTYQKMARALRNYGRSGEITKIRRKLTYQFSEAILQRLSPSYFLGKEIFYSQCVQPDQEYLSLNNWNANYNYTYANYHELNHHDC
Method in brief: as §1

ELF4 = ELF4 (Homo sapiens, UniProt Q99607 1-663)
Method in brief: as §1

ELK4 = molecular target: T9, ELK4 (Homo sapiens, UniProt P28324-2 1-405)
T9 sequence: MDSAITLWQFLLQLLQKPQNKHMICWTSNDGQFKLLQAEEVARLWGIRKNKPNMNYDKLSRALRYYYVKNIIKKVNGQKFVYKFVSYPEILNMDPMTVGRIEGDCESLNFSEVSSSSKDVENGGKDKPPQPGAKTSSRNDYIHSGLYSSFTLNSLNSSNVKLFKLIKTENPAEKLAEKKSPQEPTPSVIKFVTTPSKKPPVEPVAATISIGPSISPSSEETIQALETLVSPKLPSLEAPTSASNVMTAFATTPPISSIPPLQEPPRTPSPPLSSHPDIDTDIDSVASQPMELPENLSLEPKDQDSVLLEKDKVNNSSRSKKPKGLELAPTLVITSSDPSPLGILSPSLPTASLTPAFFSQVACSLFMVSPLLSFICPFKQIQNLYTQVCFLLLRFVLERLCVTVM
Method in brief: as §1

ETV2 = molecular target: T10, ETV2 (Homo sapiens, UniProt O00321 1-342)
T10 sequence: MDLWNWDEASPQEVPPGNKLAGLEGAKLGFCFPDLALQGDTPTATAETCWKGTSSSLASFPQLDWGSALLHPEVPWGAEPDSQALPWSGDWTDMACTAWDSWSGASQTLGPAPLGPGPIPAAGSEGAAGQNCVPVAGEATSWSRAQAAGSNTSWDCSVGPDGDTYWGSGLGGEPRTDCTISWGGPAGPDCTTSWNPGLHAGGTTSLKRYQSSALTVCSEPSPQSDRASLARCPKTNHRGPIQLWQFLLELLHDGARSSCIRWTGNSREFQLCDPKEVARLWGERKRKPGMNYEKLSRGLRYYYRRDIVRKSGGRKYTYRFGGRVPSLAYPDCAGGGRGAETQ
Method in brief: as §1

ELF3 = molecular target: T11, ELF3 (Homo sapiens, UniProt P78545 1-371)
T11 sequence: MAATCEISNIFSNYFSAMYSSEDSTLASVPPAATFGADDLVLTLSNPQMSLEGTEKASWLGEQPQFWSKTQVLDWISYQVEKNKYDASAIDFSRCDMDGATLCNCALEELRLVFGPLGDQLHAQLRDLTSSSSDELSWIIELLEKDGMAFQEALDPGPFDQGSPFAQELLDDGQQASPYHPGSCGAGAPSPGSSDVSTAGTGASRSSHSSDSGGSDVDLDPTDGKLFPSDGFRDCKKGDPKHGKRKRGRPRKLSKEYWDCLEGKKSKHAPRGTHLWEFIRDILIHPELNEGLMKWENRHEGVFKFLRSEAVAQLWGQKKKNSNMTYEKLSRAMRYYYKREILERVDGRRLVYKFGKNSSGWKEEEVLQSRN
Method in brief: as §1

ETV1 = ETV1 (Homo sapiens, UniProt P50549 1-477)
Method in brief: as §1

ETV5, sequence (P41161 whole entry): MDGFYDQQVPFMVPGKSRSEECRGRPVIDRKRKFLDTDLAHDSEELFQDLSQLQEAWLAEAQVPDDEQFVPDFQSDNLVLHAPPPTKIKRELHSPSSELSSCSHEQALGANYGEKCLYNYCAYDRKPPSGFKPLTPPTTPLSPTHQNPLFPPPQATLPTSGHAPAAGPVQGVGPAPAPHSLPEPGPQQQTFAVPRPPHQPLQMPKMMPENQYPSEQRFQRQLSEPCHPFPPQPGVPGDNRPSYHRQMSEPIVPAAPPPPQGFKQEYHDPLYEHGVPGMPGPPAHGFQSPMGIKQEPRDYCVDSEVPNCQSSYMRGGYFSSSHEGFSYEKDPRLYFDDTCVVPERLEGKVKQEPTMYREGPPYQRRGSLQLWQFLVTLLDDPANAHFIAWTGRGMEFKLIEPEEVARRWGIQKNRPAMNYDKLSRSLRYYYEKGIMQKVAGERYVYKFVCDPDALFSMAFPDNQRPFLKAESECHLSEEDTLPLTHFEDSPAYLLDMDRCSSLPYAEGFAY
ETV1, sequence (P50549 whole entry): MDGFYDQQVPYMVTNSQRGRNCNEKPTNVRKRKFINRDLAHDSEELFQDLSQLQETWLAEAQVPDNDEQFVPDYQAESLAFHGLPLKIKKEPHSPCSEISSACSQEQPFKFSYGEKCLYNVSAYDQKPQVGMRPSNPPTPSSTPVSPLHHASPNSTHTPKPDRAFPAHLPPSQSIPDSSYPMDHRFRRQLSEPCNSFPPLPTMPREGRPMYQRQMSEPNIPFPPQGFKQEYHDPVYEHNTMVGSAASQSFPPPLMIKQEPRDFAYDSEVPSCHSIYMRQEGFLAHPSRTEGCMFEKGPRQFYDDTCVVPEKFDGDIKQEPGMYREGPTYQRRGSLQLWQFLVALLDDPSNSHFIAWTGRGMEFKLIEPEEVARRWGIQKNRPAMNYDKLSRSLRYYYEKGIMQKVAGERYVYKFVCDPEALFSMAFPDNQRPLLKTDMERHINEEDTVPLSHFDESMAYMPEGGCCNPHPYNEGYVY
ELF1, sequence (P32519 whole entry): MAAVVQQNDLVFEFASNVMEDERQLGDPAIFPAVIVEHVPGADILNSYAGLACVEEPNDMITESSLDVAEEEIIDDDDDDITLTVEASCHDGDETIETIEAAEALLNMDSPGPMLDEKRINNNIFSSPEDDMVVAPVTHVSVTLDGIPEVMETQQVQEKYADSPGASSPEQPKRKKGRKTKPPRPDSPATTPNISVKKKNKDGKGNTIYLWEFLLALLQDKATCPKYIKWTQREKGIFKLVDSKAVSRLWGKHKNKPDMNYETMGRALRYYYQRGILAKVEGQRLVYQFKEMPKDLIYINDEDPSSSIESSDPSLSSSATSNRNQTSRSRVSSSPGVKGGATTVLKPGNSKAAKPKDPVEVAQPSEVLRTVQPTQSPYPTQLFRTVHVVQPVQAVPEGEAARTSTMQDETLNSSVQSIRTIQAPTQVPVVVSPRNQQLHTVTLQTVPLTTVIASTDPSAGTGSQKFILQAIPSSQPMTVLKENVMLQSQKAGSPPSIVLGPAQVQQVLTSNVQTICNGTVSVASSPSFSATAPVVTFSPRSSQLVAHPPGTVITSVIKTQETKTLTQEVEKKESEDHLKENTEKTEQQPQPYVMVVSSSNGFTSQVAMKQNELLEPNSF
SPIB, sequence (Q01892 whole entry): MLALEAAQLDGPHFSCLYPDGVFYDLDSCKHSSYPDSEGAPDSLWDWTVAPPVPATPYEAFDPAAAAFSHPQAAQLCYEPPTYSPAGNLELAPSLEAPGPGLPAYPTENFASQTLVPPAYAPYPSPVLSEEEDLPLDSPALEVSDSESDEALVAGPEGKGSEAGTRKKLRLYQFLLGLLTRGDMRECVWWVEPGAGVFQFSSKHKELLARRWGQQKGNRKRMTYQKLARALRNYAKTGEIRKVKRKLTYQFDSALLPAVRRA
ELF4, sequence (Q99607 whole entry): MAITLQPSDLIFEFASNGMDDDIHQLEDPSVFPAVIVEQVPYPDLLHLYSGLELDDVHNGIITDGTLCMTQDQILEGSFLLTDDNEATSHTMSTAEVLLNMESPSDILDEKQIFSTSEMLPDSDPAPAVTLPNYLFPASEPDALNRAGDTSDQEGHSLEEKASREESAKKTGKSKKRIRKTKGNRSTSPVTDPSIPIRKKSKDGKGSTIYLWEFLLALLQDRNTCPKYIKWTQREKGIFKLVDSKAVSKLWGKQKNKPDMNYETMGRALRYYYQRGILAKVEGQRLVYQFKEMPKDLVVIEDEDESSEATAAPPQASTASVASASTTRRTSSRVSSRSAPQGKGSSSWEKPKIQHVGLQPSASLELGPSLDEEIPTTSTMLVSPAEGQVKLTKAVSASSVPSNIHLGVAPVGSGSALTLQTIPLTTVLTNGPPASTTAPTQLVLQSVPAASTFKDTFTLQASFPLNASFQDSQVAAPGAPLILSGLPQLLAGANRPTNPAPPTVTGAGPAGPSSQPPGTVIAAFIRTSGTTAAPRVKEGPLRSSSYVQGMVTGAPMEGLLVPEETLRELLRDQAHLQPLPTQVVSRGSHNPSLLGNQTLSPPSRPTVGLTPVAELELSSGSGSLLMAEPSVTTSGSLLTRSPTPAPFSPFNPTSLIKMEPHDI

Sequence: CGACAC
- binding signal (FLI1): 1.18 fold enrichment (6-mer frequency, TF over GST control)
- binding signal (ELK1): 1.14 fold enrichment (6-mer frequency, TF over GST control)
- binding signal (GABPA): 1.16 fold enrichment (6-mer frequency, TF over GST control)
- binding signal (ERG): 1.23 fold enrichment (6-mer frequency, TF over GST control)
- binding signal (ELF1): 1.24 fold enrichment (6-mer frequency, TF over GST control)
- binding signal (EHF): 1.19 fold enrichment (6-mer frequency, TF over GST control)
- binding signal (SPI1): 1.2 fold enrichment (6-mer frequency, TF over GST control)
- binding signal (SPIB): 1.25 fold enrichment (6-mer frequency, TF over GST control)
- binding signal (ELK3): 1.14 fold enrichment (6-mer frequency, TF over GST control)
- binding signal (FEV): 1.21 fold enrichment (6-mer frequency, TF over GST control)
- binding signal (ETV5): 1.13 fold enrichment (6-mer frequency, TF over GST control)
- binding signal (SPIC): 1.15 fold enrichment (6-mer frequency, TF over GST control)
- binding signal (ELF4): 1.21 fold enrichment (6-mer frequency, TF over GST control)
- binding signal (ELK4): 1.14 fold enrichment (6-mer frequency, TF over GST control)
- binding signal (ETV2): 1.15 fold enrichment (6-mer frequency, TF over GST control)
- binding signal (ELF3): 1.04 fold enrichment (6-mer frequency, TF over GST control)
- binding signal (ETV1): 1.16 fold enrichment (6-mer frequency, TF over GST control)

Sequence: ACACAC
- binding signal (FLI1): 1.24 fold enrichment (6-mer frequency, TF over GST control)
- binding signal (ELK1): 1.13 fold enrichment (6-mer frequency, TF over GST control)
- binding signal (GABPA): 1.21 fold enrichment (6-mer frequency, TF over GST control)
- binding signal (ERG): 1.22 fold enrichment (6-mer frequency, TF over GST control)
- binding signal (ELF1): 1.19 fold enrichment (6-mer frequency, TF over GST control)
- binding signal (EHF): 1.23 fold enrichment (6-mer frequency, TF over GST control)
- binding signal (SPI1): 1.14 fold enrichment (6-mer frequency, TF over GST control)
- binding signal (SPIB): 1.19 fold enrichment (6-mer frequency, TF over GST control)
- binding signal (ELK3): 1.12 fold enrichment (6-mer frequency, TF over GST control)
- binding signal (FEV): 1.18 fold enrichment (6-mer frequency, TF over GST control)
- binding signal (ETV5): 1.15 fold enrichment (6-mer frequency, TF over GST control)
- binding signal (SPIC): 1.23 fold enrichment (6-mer frequency, TF over GST control)
- binding signal (ELF4): 1.21 fold enrichment (6-mer frequency, TF over GST control)
- binding signal (ELK4): 1.21 fold enrichment (6-mer frequency, TF over GST control)
- binding signal (ETV2): 1.33 fold enrichment (6-mer frequency, TF over GST control)
- binding signal (ELF3): 1.23 fold enrichment (6-mer frequency, TF over GST control)
- binding signal (ETV1): 1.17 fold enrichment (6-mer frequency, TF over GST control)
